Laboratory results reported in PubChem BioAssay (Tox21).
Values joined by “and” are separate entries in the source; they are usually repeats but may differ in a detail not shown here. Identical values can stand only once. Where a structure was tested more than once in an assay, its records may differ in their call. Active and inactive are the calls of the source. A call without a number means that no potency is given here. Unless noted, calls come from the whole dose curve; as a rule, active = well fitted curve in the direction sought with a large enough effect in the repeat runs; inconclusive = weak or mixed curves; inactive = no such curve, though single readings can be large; an effect the other way counts as inactive or inconclusive.

What was measured:
[1] = qHTS assay to identify small molecule antagonists of the thyroid receptor (TR) signaling pathway - cell viability counter screen (AID 743064); note: nearly all actives have a fitted effect of over 50% in size; note: potency is the fitted concentration of half-maximal effect
Method in brief: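 Same-well viability check: GH3.TRE-Luc cells stimulated with 1 nM T3 alongside test compound for 23.5 h, followed by CellTiter-Fluor fluorescence.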

[2] = qHTS assay to identify small molecule antagonists of the thyroid receptor (TR) signaling pathway (AID 743065); note: nearly all actives have a fitted effect of over 55% in size; note: potency is the fitted concentration of half-maximal effect
Method in brief: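 Antagonism measured as loss of luciferase signal in GH3 cells stably carrying a TRE-luciferase reporter, co-treated with compound and T3 (1 nM final) for 23.5 h at 37 C. Viability was read in the same well by CellTiter-Fluor.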

[3] = system: thyroid hormone receptor (rat, GH3 cells); assay: qHTS assay to identify small molecule agonists of the thyroid receptor (TR) signaling pathway (AID 743066; calls by dose curve)
[4] = qHTS assay to identify small molecule antagonists of the estrogen receptor alpha (ER-alpha) signaling pathway - cell viability counter screen (AID 743074; calls by dose curve; note: nearly all actives have a fitted effect of over 45% in size; note: potency is the fitted concentration of half-maximal effect)
[5] = qHTS assay to identify small molecule antagonists of the estrogen receptor alpha (ER-alpha) signaling pathway using the BG1 cell line - cell viability counter screen (AID 743081);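 note: compound given together with 17beta-estradiol as the ER stimulus; nearly all actives have a fitted effect of over 45% in size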; note: potency is the fitted concentration of half-maximal effect
Aromatase (Homo sapiens) = Aromatase (Homo sapiens) (UniProt P11511); assay: qHTS assay to identify aromatase inhibitors (AID 743083); note: nearly all actives have a fitted effect of over 55% in size; note: potency is the fitted concentration of half-maximal effect
Sequence of Aromatase (Homo sapiens) (P11511 whole entry, looked up): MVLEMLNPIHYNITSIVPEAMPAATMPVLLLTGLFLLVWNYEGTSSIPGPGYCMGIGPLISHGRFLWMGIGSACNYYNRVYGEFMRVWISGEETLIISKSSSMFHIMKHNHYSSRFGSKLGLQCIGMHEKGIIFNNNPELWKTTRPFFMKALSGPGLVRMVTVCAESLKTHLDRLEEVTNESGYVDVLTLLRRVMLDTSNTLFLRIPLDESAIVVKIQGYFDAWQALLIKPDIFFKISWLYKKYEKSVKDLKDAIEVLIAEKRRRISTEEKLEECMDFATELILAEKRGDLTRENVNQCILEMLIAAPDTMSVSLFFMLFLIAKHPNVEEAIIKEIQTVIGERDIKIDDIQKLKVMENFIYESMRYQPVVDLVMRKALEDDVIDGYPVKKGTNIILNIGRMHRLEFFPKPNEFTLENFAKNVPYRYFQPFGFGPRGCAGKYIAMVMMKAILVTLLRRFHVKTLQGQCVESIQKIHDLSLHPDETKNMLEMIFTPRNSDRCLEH

[6] = qHTS assay to identify aromatase inhibitors - cell viability counter screen (AID 743084);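 note: cells stimulated with testosterone during compound exposure; nearly all actives have a fitted effect of over 55% in size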; note: potency is the fitted concentration of half-maximal effect
[7] = biological target: Aryl hydrocarbon receptor (Homo sapiens) (UniProt P35869); assay: qHTS assay to identify small molecule that activate the aryl hydrocarbon receptor (AhR) signaling pathway (AID 743085); note: nearly all actives have a fitted effect of over 15% in size; note: potency is the fitted concentration of half-maximal effect;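 for activation: HG2L7.5c1 human HepG2 liver cells with stably integrated DRE-driven firefly reporter; series mostly up to about 70 µM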
Sequence of Aryl hydrocarbon receptor (Homo sapiens) (P35869 whole entry, looked up): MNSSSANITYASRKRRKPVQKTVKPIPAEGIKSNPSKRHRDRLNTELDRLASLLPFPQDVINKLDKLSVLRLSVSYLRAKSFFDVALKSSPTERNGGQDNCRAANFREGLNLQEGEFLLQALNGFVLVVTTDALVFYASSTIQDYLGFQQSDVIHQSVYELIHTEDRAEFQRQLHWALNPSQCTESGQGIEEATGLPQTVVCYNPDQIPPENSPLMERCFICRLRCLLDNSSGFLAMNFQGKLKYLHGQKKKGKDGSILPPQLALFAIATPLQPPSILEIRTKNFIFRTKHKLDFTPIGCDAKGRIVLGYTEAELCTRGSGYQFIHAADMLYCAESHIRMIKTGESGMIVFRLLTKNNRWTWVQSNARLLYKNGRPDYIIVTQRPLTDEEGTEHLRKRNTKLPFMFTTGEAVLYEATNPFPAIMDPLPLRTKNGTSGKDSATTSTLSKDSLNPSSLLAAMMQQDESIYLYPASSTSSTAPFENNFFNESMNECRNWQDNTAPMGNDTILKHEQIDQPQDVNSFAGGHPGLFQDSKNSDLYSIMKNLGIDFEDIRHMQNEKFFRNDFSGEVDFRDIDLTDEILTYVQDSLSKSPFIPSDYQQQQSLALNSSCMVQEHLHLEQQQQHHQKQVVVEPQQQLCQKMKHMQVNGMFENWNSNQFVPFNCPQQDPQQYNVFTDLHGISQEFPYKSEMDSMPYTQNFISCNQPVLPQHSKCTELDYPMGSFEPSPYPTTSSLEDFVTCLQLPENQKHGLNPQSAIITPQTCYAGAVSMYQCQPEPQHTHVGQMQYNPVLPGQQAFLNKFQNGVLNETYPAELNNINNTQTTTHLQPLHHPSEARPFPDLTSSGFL
Method in brief: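 Reporter assay in engineered HepG2 line HG2L7.5c1, whose plasmid carries twenty dioxin responsive elements upstream of firefly luciferase. Treatment lasted 24 h at 37C; ONE-Glo luminescence gauged induction.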

[8] = qHTS assay to identify small molecule that activate the aryl hydrocarbon receptor (AhR) signaling pathway - cell viability counter screen (AID 743086); note: nearly all actives have a fitted effect of over 45% in size; note: potency is the fitted concentration of half-maximal effect
Method in brief: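 Cytotoxicity counter screen: CellTiter-Fluor signal (30 min, 37 C) in 4000 HepG2 cells/well carrying the DRE-luciferase reporter, following 24 h compound exposure at 37 C.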

[9] = biological target: Peroxisome proliferator-activated receptor gamma (Homo sapiens) (UniProt P37231); assay: qHTS assay to identify small molecule agonists of the peroxisome proliferator-activated receptor gamma (PPARg) signaling pathway (AID 743094; active = well fitted activation curve with a large enough effect in the signal ratio in the repeat runs, not every such curve was filed as active; inconclusive = weak or mixed curves, or effect the other way; inactive = no such curve, though single readings can be large or run the other way; the % refers to the signal ratio; note: potency is the fitted concentration of half-maximal effect)
Sequence of Peroxisome proliferator-activated receptor gamma (Homo sapiens) (P37231 whole entry, looked up): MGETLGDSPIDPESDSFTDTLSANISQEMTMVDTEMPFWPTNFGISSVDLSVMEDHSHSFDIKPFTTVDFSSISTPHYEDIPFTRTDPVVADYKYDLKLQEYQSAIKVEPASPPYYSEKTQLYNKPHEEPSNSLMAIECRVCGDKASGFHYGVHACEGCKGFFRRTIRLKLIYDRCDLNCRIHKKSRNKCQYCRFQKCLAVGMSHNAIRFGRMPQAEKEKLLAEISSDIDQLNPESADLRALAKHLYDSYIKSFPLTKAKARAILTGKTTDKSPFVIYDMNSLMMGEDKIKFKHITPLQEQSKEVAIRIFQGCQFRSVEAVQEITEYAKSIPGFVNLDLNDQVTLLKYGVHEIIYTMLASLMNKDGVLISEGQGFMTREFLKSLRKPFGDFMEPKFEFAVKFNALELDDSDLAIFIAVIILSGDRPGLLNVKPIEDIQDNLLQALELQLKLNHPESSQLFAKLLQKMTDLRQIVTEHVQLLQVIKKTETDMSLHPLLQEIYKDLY
Method in brief: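 Reporter activation was scored by fluorescence of cleaved LiveBLAzer B/G substrate (1 h, room temperature) in PPARg-bla HEK293H cells previously treated 17 h at 37C with DMSO-dissolved compounds.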

[10] = biological target: Peroxisome proliferator-activated receptor gamma (Homo sapiens) (UniProt P37231); assay: qHTS assay to identify small molecule antagonists of the peroxisome proliferator-activated receptor gamma (PPARg) signaling pathway (AID 743191; calls by dose curve; note: nearly all actives have a fitted effect of over 30% in size; note: potency is the fitted concentration of half-maximal effect)
Method in brief: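 Beta-lactamase reporter under UAS control in HEK293H PPARg-bla cells; compound treatment 17 h at 37C. Read-out: fluorescence intensity after 1 h room-temperature incubation with LiveBLAzer B/G FRET substrate.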

[11] = qHTS assay to identify small molecule antagonists of the peroxisome proliferator-activated receptor gamma (PPARg) signaling pathway - cell viability counter screen (AID 743194); note: nearly all actives have a fitted effect of over 55% in size; note: potency is the fitted concentration of half-maximal effect
Method in brief: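 Viability was measured as CellTiter-Glo luminescence in GeneBLAzer PPARg UAS-bla HEK293H cells. These cells had been exposed 17 h at 37 C to compounds together with rosiglitazone at 50 nM final, with the beta-lactamase readout taken in the same wells.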

[12] = qHTS assay for small molecule agonists of the antioxidant response element (ARE) signaling pathway (AID 743202; active = well fitted activation curve with a large enough effect in the signal ratio in the repeat runs, not every such curve was filed as active; inconclusive = weak or mixed curves, or effect the other way; inactive = no such curve, though single readings can be large or run the other way; the % refers to the signal ratio; note: potency is the fitted concentration of half-maximal effect)
Method in brief: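 Beta-lactamase reporter activity, read as fluorescence intensity, reflects ARE/Nrf2 pathway induction in HepG2 cells after 16 h compound exposure at 37 C; substrate loading was 2 h at room temperature.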

[13] = qHTS assay for small molecule activators of the heat shock response signaling pathway - cell viability counter screen (AID 743209); note: nearly all actives have a fitted effect of over 50% in size
Method in brief: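 Viability of HSE-bla HeLa cells is measured with CellTiter-Glo in the wells already used for the reporter read. Compound exposure lasts 5 h at 37 C, and luminescence is read after 30 min at room temperature.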

[14] = qHTS assay for small molecule agonists of the antioxidant response element (ARE) signaling pathway - cell viability counter screen (AID 743203; calls by dose curve; note: nearly all actives have a fitted effect of over 55% in size; note: potency is the fitted concentration of half-maximal effect)
Method in brief: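 Viability counter screen: stably transfected ARE-bla HepG2 line, 16 hrs compound exposure at 37C/5% CO2, ATP-based CellTiter-Glo luminescence measured in the reporter wells.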

[15] = qHTS assay for small molecule activators of the heat shock response signaling pathway (AID 743210; active = well fitted activation curve with a large enough effect in the signal ratio in the repeat runs, with a control signal flat, not every such curve was filed as active; inconclusive = weak or mixed curves; the % refers to the signal ratio;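 note: HeLa cells with beta-lactamase reporter driven by heat shock elements; series mostly up to about 63 µM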)
Method in brief: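 Fluorescence from a cleaved B/G FRET substrate (2.5 h, room temp) reports HSE-driven beta-lactamase in HeLa cells treated 5 h at 37 C with DMSO-dissolved compounds.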

[16] = biological target: Estrogen receptor (Homo sapiens) (UniProt P03372); assay: qHTS assay to identify small molecule agonists of the estrogen receptor alpha (ER-alpha) signaling pathway (AID 743075; calls by dose curve; note: potency is the fitted concentration of half-maximal effect)
Sequence of Estrogen receptor (Homo sapiens) (P03372 whole entry, looked up): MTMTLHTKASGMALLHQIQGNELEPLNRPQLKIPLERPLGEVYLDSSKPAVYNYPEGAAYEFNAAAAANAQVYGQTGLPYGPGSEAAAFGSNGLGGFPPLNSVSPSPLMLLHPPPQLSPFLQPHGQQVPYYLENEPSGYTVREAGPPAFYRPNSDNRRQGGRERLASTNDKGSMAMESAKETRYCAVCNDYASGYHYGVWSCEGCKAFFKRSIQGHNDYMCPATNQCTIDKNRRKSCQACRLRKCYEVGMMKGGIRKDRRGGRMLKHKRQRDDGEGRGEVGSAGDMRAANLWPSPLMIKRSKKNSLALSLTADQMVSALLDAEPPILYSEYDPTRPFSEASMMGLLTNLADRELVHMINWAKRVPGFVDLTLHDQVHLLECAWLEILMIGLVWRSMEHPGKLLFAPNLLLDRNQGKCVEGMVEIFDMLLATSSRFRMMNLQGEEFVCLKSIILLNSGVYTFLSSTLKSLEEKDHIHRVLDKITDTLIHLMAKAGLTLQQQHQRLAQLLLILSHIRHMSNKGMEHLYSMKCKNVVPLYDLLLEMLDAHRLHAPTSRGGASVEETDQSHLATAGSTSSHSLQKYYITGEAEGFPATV

[17] = biological target: Estrogen receptor (Homo sapiens) (UniProt P03372); assay: qHTS assay to identify small molecule agonists of the estrogen receptor alpha (ER-alpha) signaling pathway using the BG1 cell line (AID 743079); note: nearly all actives have a fitted effect of over 20% in size; note: potency is the fitted concentration of half-maximal effect
[18] = qHTS assay to identify small molecule antagonists of the estrogen receptor alpha (ER-alpha) signaling pathway using the BG1 cell line (AID 743080; calls by dose curve;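 note: BG1 cells stimulated with 17beta-estradiol alongside compound; nearly all actives have a fitted effect of over 25% in size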; note: potency is the fitted concentration of half-maximal effect)
Method in brief: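 BG1-Luc-4E2 cells (endogenous full-length ER-alpha, stable 4×ERE-luciferase) were starved 5 days in phenol-red-free medium with 10% charcoal-stripped FBS, plated 24 h, then given compound plus 17beta-estradiol for 21.5 h at 37 C; ONE-Glo luminescence read after 30 min.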

[19] = biological target: Estrogen receptor (Homo sapiens) (UniProt P03372); assay: qHTS assay to identify small molecule antagonists of the estrogen receptor alpha (ER-alpha) signaling pathway (AID 743069; active = well fitted curve in the direction sought with a large enough effect in the signal ratio in the repeat runs, not every such curve was filed as active; inconclusive = weak or mixed curves, or effect the other way; inactive = no such curve, though single readings can be large or run the other way; the % refers to the signal ratio; note: potency is the fitted concentration of half-maximal effect)
Method in brief: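 Fluorescence intensity from a beta-lactamase FRET substrate served as the read-out. Cells: HEK293 with stably integrated ER-alpha-UAS-bla reporter. Agonist 17beta-estradiol was co-added with compounds; incubation 18 hr at 37C, substrate 2 hr at room temperature.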

Compound	Potency [1]	Potency [2]	Potency [3]	Potency [4]	Potency [5]	Potency (Aromatase (Homo sapiens))	Potency [6]	Potency [7]	Potency [8]	Potency [9]	Potency [10]	Potency [11]	Potency [12]	Potency [13]	Potency [14]	Potency [15]	Potency [16]	Potency [17]	Potency [18]	Potency [19]
COc1ccc(C(=O)CC(=O)c2ccc(C(C)(C)C)cc2)cc1	26.6 µM (active) and 65.8 µM (active)	29.8 µM (active)	inactive	inactive	inactive	inactive	inactive	inactive	inactive	inactive	inactive	inactive	inactive	inactive						
CCCCCCCCCC(=O)OC	inactive	inactive	inactive	inactive	inactive	inactive	inactive	inactive	inactive	inactive	inactive		inactive	inactive	inactive	inactive				
Nc1ncn([C@@H]2O[C@H](CO)[C@@H](O)[C@H]2O)c(=O)n1	5.31 µM (active) and 9.69 µM (active)	7.5 µM (active) and 9.69 µM (active)	inactive	inactive	inactive	13.3 µM (active) and 8.63 µM (active)		inactive	5.31 µM (active)		inactive	inactive	1.54 µM (active) and 2.66 µM (active)	inactive	inactive	inactive	inactive	inactive	inactive	
COC(=O)C1=C(C)NC(C)=C(C(=O)OCCN(C)Cc2ccccc2)C1c1cccc([N+](=O)[O-])c1 (stereo not given)	13.3 µM (active) and 19.2 µM (active)	9.44 µM (active) and 17.1 µM (active)	inactive	inactive	54.2 µM (active)	29.8 µM (active) and 60.8 µM (active)	21.1 µM (active) and 54.2 µM (active)	inactive				24.4 µM (active) and 33.5 µM (active)		inactive	24.2 µM (active) and 26.6 µM (active)		inactive			23.9 µM [inconclusive] (active)
Nc1ccc(S(=O)(=O)Nc2cnc3ccccc3n2)cc1	inactive	inactive	inactive	inactive	inactive	inactive	inactive	inactive		inactive	inactive		inactive	inactive	inactive	inactive				
O=C(Nc1ccc(Cl)cc1)Nc1ccc(Cl)c(Cl)c1	4.22 µM (active) and 3.44 µM (active)	2.66 µM (active) and 2.72 µM (active) and 2.73 µM (active)	inactive		inactive	9.64 µM (active) and 13.7 µM (active)	19.2 µM (active) and 30.6 µM (active)	2.16 µM (active) and 2.73 µM (active)	inactive	inactive		4.34 µM (active) and 4.9 µM (active) and 6.68 µM (active)		inactive	2.42 µM (active) and 2.73 µM (active) and 10.6 µM (active)	inactive	inactive		13.3 µM (active) and 24.2 µM (active)	3.47 µM [cytotoxic] (active)
O=C(c1ccc(OCCN2CCCCC2)cc1)c1c(-c2ccc(O)cc2)sc2cc(O)ccc12	6.68 µM (active) and 4.33 µM (active) and 6.11 µM (active)	6.68 µM (active) and 4.86 µM (active)	inactive	23.9 µM (active) and 49 µM (active) and 54.9 µM (active)	8.41 µM (active) and 10.9 µM (active) and 13.7 µM (active)	11.9 nM (active) and 3.9 nM (active) and 4.3 nM (active)	29.8 µM (active) and 34.4 µM (active)	inactive				55 µM (active) and 15.5 µM (active) and 26.6 µM (active)		inactive	61.2 µM (active) and 17.2 µM (active) and 29.8 µM (active)	inactive				
CC(=O)c1ccccn1	inactive	inactive	inactive	inactive	inactive	inactive	inactive	inactive	inactive	inactive	inactive	inactive	inactive	inactive		inactive				
c1ccc2cc(Nc3ccc(Nc4ccc5ccccc5c4)cc3)ccc2c1	inactive	inactive	inactive	inactive	inactive	inactive	inactive	30.8 µM (active) and 30.6 µM (active)	inactive	22 µM (active)			inactive	inactive		inactive				
Clc1nc(Cl)c(Cl)c(Cl)c1Cl	inactive	inactive	inactive	inactive	inactive	inactive	inactive	inactive		inactive	inactive	inactive	7740 nM (active)	inactive	inactive	inactive				
COC(=O)c1ccccc1	inactive	inactive	inactive	inactive	inactive	inactive	inactive	inactive	inactive	inactive	inactive		inactive	inactive	inactive	inactive				
COC(=O)Nc1nc2ccc(S(=O)c3ccccc3)cc2[nH]1 (stereo not given)	inactive	10.6 µM (active) and 15.3 µM (active)	inactive	inactive	inactive	inactive	inactive	3.76 µM (active) and 3.06 µM (active)		inactive	inactive		inactive	inactive	inactive	inactive	inactive	inactive	12.2 µM (active)	
O=C(c1ccccc1)c1ccccc1O	inactive	inactive	inactive	inactive	inactive	inactive and 27.3 µM (active)	inactive		inactive	inactive	inactive	inactive	inactive	inactive	inactive	inactive				
CN(C)CCC=C1c2ccccc2CCc2ccccc21	23.7 µM (active) and 5.45 µM (active) and 24.3 µM (active)	26.6 µM (active) and 24.3 µM (active) and 21.7 µM (active)	inactive		inactive	inactive	inactive	inactive			inactive			inactive		inactive	inactive	inactive		54.9 µM [inconclusive] (active)
CCOC(=O)C(C#N)=C(c1ccccc1)c1ccccc1	inactive	inactive	inactive	inactive	inactive	inactive	inactive	inactive		inactive	49 µM (active) and inactive	inactive		inactive		inactive				
O=P(O)(O)O	inactive	inactive	inactive	inactive	inactive	inactive	inactive	inactive	inactive					inactive	inactive	inactive				
C[Si](C)(C)O[Si](C)(C)C	inactive	inactive	inactive	inactive	inactive	inactive	inactive	inactive		inactive	inactive	inactive	inactive	inactive		inactive				
COc1c(Cl)c(Cl)c(Cl)c(Cl)c1Cl	inactive	inactive	inactive	inactive	inactive	inactive	inactive	inactive	inactive			inactive	inactive	inactive	inactive	inactive				
CCCc1c(OCCCCc2nn[nH]n2)ccc(C(C)=O)c1O	inactive	23.7 µM (active) and 61.1 µM (active)	inactive	inactive	inactive	inactive	inactive		inactive	2.19 µM (active)	8.71 µM (active)	inactive		inactive		inactive	inactive	inactive	inactive	
O=Cc1ccccc1O	inactive	inactive	inactive		inactive	inactive	inactive	inactive	inactive	inactive	inactive		inactive	inactive			inactive		inactive	inactive
Cc1ncc[nH]1	inactive	inactive	inactive	inactive	inactive	inactive	inactive	inactive and 48.5 µM (active)	inactive	inactive	inactive	inactive	inactive	inactive	inactive	inactive				
O=C1OC2(c3cc(Br)c(O)c(Br)c3Oc3c2cc(Br)c(O)c3Br)c2c(Cl)c(Cl)c(Cl)c(Cl)c21	24.4 µM (active) and 41.6 µM (active)	54.5 µM (active) and 41.6 µM (active)	inactive		8.64 µM (active) and 18.6 µM (active)	inactive	4.86 µM (active) and 8.31 µM (active)	inactive				inactive	inactive	inactive	inactive		inactive	inactive		inactive
Nc1ccccc1N	inactive	5.45 µM (active)	inactive	inactive		inactive	inactive	27.9 µM (active) and 19.8 µM (active)	19.8 µM (active)	inactive		inactive	788 nM (active)	inactive		inactive	inactive	inactive	inactive	
NNc1ccc(C(=O)O)cc1	inactive	inactive	inactive	inactive	inactive	inactive	inactive	inactive	inactive	inactive	inactive	inactive	inactive	inactive		inactive				
C[C@]12CC[C@H]3[C@@H](CCC4=CC(=O)CC[C@@]43C)[C@@H]1CC[C@@H]2C(=O)CO	inactive		inactive	inactive	inactive	inactive	inactive	inactive	inactive	inactive		inactive		inactive	inactive	inactive	inactive	7.7 µM (active)	inactive	
c1ccc(Nc2ccccc2)cc1	inactive			inactive	inactive	inactive	inactive	inactive	inactive	inactive	inactive	inactive	inactive	inactive		inactive				
CCC(C)CO (stereo not given)		inactive	inactive	inactive	inactive	inactive	inactive	inactive		inactive	inactive	inactive	inactive	inactive		inactive	inactive	inactive	inactive	inactive
COc1cccc2c1C(=O)c1c(O)c3c(c(O)c1C2=O)C[C@@](O)(C(=O)CO)C[C@@H]3O[C@H]1C[C@H](N)[C@H](O)[C@H](C)O1	inactive and 1.68 µM (active) and 122 nM (active)		inactive	inactive	inactive and 27.3 µM (active)	inactive and 6.68 µM (active) and 1.72 µM (active)	inactive and 13.3 µM (active) and 12.2 µM (active)	inactive	inactive and 3.85 µM (active)	inactive	2.37 µM (active)		266 nM (active)				inactive and 2.68 µM [inconclusive] (active) and 15.5 µM [inconclusive] (active)	inactive	inactive	inactive and 6.01 µM [inconclusive] (active) and 3.46 µM [inconclusive] (active)
